Results filed as inconclusive are left out. Entries that show only a call come without a potency. Unmarked numbers belong to inactive results. Active and inactive are the calls of the source. Calls come from the whole dose curve; as a rule, active = well fitted curve in the direction sought with a large enough effect in the repeat runs; inconclusive = weak or mixed curves; inactive = no such curve, though single readings can be large; an effect the other way counts as inactive or inconclusive.
Columns and labels:
[1] = target: Cytochrome P450 2C19 (Homo sapiens) (UniProt P33261); experiment: Cytochrome P450 Family 2 Subfamily C Member 19 (CYP2C19) small molecule antagonists: luciferase reporter qHTS assay (AID 1671197); note: nearly all actives have a fitted effect of over 65% in size
Sequence of Cytochrome P450 2C19 (Homo sapiens) (P33261 whole entry, looked up): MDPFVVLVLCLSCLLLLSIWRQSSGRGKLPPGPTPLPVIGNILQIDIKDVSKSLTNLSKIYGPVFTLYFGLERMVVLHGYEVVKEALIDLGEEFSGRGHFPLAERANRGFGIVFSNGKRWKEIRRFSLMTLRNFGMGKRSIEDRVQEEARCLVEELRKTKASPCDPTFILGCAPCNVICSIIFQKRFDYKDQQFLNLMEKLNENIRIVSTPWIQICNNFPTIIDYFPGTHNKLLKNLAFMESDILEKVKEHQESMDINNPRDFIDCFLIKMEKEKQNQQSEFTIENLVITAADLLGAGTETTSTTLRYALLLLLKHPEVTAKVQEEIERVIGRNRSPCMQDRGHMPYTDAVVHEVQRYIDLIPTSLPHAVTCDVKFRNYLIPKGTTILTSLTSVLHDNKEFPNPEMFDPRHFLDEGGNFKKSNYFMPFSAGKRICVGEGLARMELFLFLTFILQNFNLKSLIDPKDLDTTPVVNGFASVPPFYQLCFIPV
Method in brief: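 P450-Glo CYP2C19 screening system; proluciferin substrate; DMSO compound stocks; 10 min RT preincubation; NADPH regeneration, 1 h at 37C; luciferin detection reagent, 20 min RT; luminescence as RLU.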

[2] = target: Cytochrome P450 2C9 (Homo sapiens) (UniProt P11712); experiment: Cytochrome P450 Family 2 Subfamily C Member 9 (CYP2C9) small molecule antagonists: luciferase reporter qHTS assay (AID 1671198); note: nearly all actives have a fitted effect of over 50% in size
Sequence of Cytochrome P450 2C9 (Homo sapiens) (P11712 whole entry, looked up): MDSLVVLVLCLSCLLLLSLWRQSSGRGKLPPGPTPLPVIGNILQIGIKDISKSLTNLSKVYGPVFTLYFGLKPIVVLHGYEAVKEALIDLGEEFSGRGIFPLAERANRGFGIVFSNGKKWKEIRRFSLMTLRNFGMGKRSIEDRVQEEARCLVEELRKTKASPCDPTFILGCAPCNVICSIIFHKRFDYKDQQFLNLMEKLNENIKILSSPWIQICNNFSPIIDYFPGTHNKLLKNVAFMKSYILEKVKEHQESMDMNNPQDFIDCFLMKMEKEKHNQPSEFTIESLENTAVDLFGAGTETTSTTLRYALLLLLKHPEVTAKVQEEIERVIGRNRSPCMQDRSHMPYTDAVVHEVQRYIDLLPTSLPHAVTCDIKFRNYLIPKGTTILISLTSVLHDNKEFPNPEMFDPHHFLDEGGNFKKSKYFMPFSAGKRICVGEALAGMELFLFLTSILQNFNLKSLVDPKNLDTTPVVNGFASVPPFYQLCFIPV
Method in brief: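 CYP2C9 activity was measured with a P450-Glo proluciferin substrate. Enzyme–substrate mix was held with compound for 10 min at room temperature, then NADPH regeneration solution was added for 1 h at 37C. Luciferin product was read as luminescence.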

[3] = target: Cytochrome P450 1A2 (Homo sapiens) (UniProt P05177); experiment: Cytochrome P450 Family 1 Subfamily A Member 2 (CYP1A2) small molecule antagonists: luciferase reporter qHTS assay (AID 1671199); note: nearly all actives have a fitted effect of over 50% in size
Sequence of Cytochrome P450 1A2 (Homo sapiens) (P05177 whole entry, looked up): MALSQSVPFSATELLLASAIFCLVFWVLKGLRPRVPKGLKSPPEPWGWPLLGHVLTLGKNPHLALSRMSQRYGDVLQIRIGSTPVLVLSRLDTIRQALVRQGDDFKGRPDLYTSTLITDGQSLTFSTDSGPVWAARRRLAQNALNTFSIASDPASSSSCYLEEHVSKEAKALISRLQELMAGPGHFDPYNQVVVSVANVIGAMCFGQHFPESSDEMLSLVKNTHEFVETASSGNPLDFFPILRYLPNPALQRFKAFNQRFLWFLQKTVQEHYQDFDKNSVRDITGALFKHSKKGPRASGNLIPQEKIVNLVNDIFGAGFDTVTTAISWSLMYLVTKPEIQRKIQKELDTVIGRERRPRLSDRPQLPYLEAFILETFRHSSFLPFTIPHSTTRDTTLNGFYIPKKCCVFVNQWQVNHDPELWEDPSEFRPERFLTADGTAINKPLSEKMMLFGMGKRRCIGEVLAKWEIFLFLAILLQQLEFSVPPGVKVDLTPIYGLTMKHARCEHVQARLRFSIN
Method in brief: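 Compounds were incubated with CYP1A2 and a luminogenic proluciferin substrate for 10 min at room temperature before the reaction was started with NADPH regeneration solution. After 1 h, detection reagent was added and light output, proportional to CYP activity, was recorded.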

[4] = target: Voltage-gated inwardly rectifying potassium channel KCNH2 (Homo sapiens) (UniProt Q12809); experiment: Human Ether-a-go-go-Related Gene (hERG) channel small molecule antagonists: fluorescence cell-based qHTS assay (AID 1671200); note: nearly all actives have a fitted effect of over 50% in size
Sequence of Voltage-gated inwardly rectifying potassium channel KCNH2 (Homo sapiens) (Q12809 whole entry, looked up): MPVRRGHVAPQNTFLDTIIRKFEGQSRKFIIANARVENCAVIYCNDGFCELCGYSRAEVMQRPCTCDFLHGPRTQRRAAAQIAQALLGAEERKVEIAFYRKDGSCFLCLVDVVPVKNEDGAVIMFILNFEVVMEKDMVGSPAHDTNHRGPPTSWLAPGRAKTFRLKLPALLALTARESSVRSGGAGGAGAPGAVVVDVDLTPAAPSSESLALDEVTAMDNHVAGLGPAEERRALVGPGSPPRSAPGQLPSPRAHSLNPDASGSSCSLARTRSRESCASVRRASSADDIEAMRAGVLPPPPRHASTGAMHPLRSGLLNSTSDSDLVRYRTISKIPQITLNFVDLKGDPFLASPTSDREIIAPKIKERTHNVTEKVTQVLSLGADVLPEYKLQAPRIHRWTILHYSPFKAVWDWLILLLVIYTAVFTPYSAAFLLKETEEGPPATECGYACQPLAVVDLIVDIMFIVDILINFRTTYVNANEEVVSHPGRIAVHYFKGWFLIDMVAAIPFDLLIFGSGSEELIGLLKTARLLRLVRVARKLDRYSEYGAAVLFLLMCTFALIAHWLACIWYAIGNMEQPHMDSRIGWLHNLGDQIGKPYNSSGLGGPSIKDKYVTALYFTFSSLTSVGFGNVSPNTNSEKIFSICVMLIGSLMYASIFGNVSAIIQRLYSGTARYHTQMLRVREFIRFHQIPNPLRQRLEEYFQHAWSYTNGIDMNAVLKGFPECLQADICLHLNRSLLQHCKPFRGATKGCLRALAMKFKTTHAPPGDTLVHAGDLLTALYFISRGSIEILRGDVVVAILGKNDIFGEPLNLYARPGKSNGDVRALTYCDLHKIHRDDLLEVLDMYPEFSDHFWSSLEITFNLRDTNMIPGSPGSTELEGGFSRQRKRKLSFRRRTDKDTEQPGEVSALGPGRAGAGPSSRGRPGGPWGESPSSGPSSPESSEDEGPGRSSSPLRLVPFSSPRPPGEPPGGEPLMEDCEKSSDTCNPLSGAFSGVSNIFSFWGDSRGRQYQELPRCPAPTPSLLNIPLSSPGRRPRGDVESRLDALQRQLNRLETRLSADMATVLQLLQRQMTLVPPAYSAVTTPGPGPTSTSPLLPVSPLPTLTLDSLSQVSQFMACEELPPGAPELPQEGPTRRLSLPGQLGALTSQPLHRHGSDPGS
Method in brief: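 Measured: Tl+ flux via fluorescence (480/540 nm) in hERG-expressing U2OS cells after 1 h dye loading at room temperature.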

[5] = target: Cytochrome P450 3A4 (Homo sapiens) (UniProt P08684); experiment: Cytochrome P450 Family 3 Subfamily A Member 4 (CYP3A4) small molecule antagonists: luciferase reporter qHTS assay (AID 1671201); note: nearly all actives have a fitted effect of over 50% in size
Sequence of Cytochrome P450 3A4 (Homo sapiens) (P08684 whole entry, looked up): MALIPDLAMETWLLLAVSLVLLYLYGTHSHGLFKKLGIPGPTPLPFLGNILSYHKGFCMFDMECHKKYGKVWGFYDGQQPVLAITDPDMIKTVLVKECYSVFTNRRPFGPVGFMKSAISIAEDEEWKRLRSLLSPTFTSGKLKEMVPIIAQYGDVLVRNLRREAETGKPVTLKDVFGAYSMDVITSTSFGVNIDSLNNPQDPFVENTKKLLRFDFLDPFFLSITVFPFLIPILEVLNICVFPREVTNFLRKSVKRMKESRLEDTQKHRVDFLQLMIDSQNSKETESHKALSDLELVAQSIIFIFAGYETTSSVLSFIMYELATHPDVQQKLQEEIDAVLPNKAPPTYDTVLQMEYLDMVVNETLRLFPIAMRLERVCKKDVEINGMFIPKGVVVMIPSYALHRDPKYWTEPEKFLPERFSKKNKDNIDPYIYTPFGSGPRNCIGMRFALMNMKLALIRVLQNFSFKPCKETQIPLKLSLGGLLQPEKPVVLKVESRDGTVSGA
Method in brief: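 Setup: enzyme-substrate mix, compound pin transfer, 10 min RT. Reaction: NADPH regeneration solution, 1 h RT. Readout: detection reagent stops turnover, luminescence measured after 20 min, expressed in relative luminescence units.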
Potency is the fitted concentration of half-maximal effect.

**Q.** Which Potency [1] does the source give for `O=C1CCCCCO1` here?
**A.** inactive

**Q.** What about the Potency [2] of the same molecule?
**A.** inactive

**Q.** What about the Potency [3] of the same molecule?
**A.** 35.9 µM (active)

**Q.** What about the Potency [4] of the same molecule?
**A.** inactive

**Q.** What about the Potency [5] of the same molecule?
**A.** inactive

**Q.** `CCCCC(CC)COCCCN` (stereo not given) was tested. Which Potency [1] did it give?
**A.** 5.58 µM (active)

**Q.** What about the Potency [2] of the same molecule?
**A.** 35.2 µM (active)

**Q.** What about the Potency [3] of the same molecule?
**A.** 11.1 µM (active)

**Q.** And the Potency [4]?
**A.** 38.5 µM (active)

**Q.** What about the Potency [5] of the same molecule?
**A.** 9.92 µM (active)

**Q.** With `Cn1c(=O)c2c(ncn2CC(O)CO)n(C)c1=O` (stereo not given) as the molecule, how does the Potency [1] read?
**A.** inactive

**Q.** And the Potency [2]?
**A.** inactive

**Q.** And the Potency [3]?
**A.** inactive

**Q.** What about the Potency [4] of the same molecule?
**A.** inactive

**Q.** And the Potency [5]?
**A.** inactive

**Q.** How did the Potency [1] turn out when `NC(=S)N/N=C/c1cccnc1` was run?
**A.** inactive

**Q.** And the Potency [2]?
**A.** inactive

**Q.** What about the Potency [3] of the same molecule?
**A.** 17.4 µM (active)

**Q.** And the Potency [4]?
**A.** inactive

**Q.** What about the Potency [5] of the same molecule?
**A.** inactive

**Q.** What does the source list for `O=C(Cl)c1ccc([N+](=O)[O-])cc1`?
**A.** Potency [1]: inactive; Potency [2]: inactive; Potency [3]: 55.4 µM (active); Potency [4]: inactive; Potency [5]: inactive

**Q.** Which results are given for `Cc1cc(O)ccc1N`?
**A.** Potency [1]: 17.9 µM (active); Potency [2]: 20.1 µM (active); Potency [3]: 17.9 µM (active); Potency [4]: inactive; Potency [5]: 11.3 µM (active)

**Q.** What does the source list for `Nc1ccc(C(=O)Nc2ccccc2N)cc1`?
**A.** Potency [1]: inactive; Potency [2]: inactive; Potency [3]: inactive; Potency [4]: inactive; Potency [5]: inactive

**Q.** What does the source list for `NC1CCN(c2nc3c(cc2F)c(=O)c(C(=O)O)cn3-c2ccc(F)cc2F)C1` (stereo not given)?
**A.** Potency [1]: inactive; Potency [2]: inactive; Potency [3]: inactive; Potency [4]: inactive; Potency [5]: inactive

**Q.** Which results are given for `CC(C(=O)O)c1ccc(C(=O)c2ccccc2)s1` (stereo not given)?
**A.** Potency [1]: 4.9 µM (active); Potency [2]: 17.4 µM (active); Potency [3]: 9.11 µM (active); Potency [4]: inactive; Potency [5]: inactive

**Q.** Which results are given for `CC(C)c1ccc2c(C(C)C)cc(C(C)C)c(S(=O)(=O)O)c2c1`?
**A.** Potency [1]: inactive; Potency [2]: 29.2 µM (active); Potency [3]: inactive; Potency [4]: inactive; Potency [5]: inactive

**Q.** Which results are given for `O=C(O)COC(=O)Cc1ccccc1Nc1c(Cl)cccc1Cl`?
**A.** Potency [1]: inactive; Potency [2]: 13.8 µM (active); Potency [3]: inactive; Potency [4]: inactive; Potency [5]: inactive

**Q.** How did the Potency [1] turn out when `O=C(NN1CCCC1)NS(=O)(=O)c1ccc(Cl)cc1` was run?
**A.** inactive

**Q.** What about the Potency [2] of the same molecule?
**A.** inactive

**Q.** What about the Potency [3] of the same molecule?
**A.** inactive

**Q.** What about the Potency [4] of the same molecule?
**A.** inactive

**Q.** What about the Potency [5] of the same molecule?
**A.** inactive

**Q.** How did the Potency [1] turn out when `C=Cc1c(C)c2cc3[nH]c(cc4nc(cc5nc(cc1[nH]2)C(C)=C5CCC(=O)O)C(CCC(=O)O)=C4C)c(C)c3C=C` was run?
**A.** inactive

**Q.** And the Potency [2]?
**A.** inactive

**Q.** What about the Potency [3] of the same molecule?
**A.** inactive

**Q.** What about the Potency [4] of the same molecule?
**A.** inactive

**Q.** What about the Potency [5] of the same molecule?
**A.** inactive

**Q.** How did the Potency [1] turn out when `Cc1ccc(C(=O)C(C)CN2CCCCC2)cc1` (stereo not given) was run?
**A.** 7.76 µM (active)

**Q.** And the Potency [2]?
**A.** inactive

**Q.** And the Potency [3]?
**A.** inactive

**Q.** What about the Potency [4] of the same molecule?
**A.** inactive

**Q.** What about the Potency [5] of the same molecule?
**A.** inactive

**Q.** Which Potency [1] does the source give for `NCc1ccccc1` here?
**A.** inactive

**Q.** And the Potency [2]?
**A.** inactive

**Q.** And the Potency [3]?
**A.** 31.7 µM (active)

**Q.** And the Potency [4]?
**A.** inactive

**Q.** What about the Potency [5] of the same molecule?
**A.** inactive

**Q.** Which Potency [1] does the source give for `CC1(C)[C@H]2CC[C@]1(C)[C@H](O)C2` here?
**A.** inactive

**Q.** And the Potency [2]?
**A.** inactive

**Q.** What about the Potency [3] of the same molecule?
**A.** inactive

**Q.** And the Potency [4]?
**A.** inactive

**Q.** And the Potency [5]?
**A.** inactive

**Q.** How did the Potency [1] turn out when `c1ccc(CNCc2ccccc2)cc1` was run?
**A.** 6.33 µM (active)

**Q.** What about the Potency [2] of the same molecule?
**A.** 44.8 µM (active)

**Q.** What about the Potency [3] of the same molecule?
**A.** 25.2 µM (active)

**Q.** And the Potency [4]?
**A.** inactive

**Q.** What about the Potency [5] of the same molecule?
**A.** inactive

**Q.** Which results are given for `O=C(CC(=O)c1ccccc1)c1ccccc1`?
**A.** Potency [1]: 24.1 µM (active); Potency [2]: 38.2 µM (active); Potency [3]: 3.82 µM (active); Potency [4]: inactive; Potency [5]: inactive

**Q.** Which Potency [1] does the source give for `Nc1cnn([C@@H]2O[C@H](CO)[C@@H](O)[C@H]2O)c(=O)n1` here?
**A.** inactive

**Q.** And the Potency [2]?
**A.** inactive

**Q.** What about the Potency [3] of the same molecule?
**A.** inactive

**Q.** What about the Potency [4] of the same molecule?
**A.** inactive

**Q.** And the Potency [5]?
**A.** inactive

**Q.** Which Potency [1] does the source give for `CN1CCC(=C2c3ccccc3CCc3sccc32)CC1` here?
**A.** 8.71 µM (active)

**Q.** What about the Potency [2] of the same molecule?
**A.** inactive

**Q.** What about the Potency [3] of the same molecule?
**A.** inactive

**Q.** What about the Potency [4] of the same molecule?
**A.** 16.9 µM (active)

**Q.** What about the Potency [5] of the same molecule?
**A.** inactive

**Q.** Which results are given for `CN(C)CC[C@@H](c1ccc(Br)cc1)c1ccccn1`?
**A.** Potency [1]: inactive; Potency [2]: inactive; Potency [3]: 24.5 µM (active); Potency [4]: inactive; Potency [5]: inactive

**Q.** With `CCCCCC/C=C/C=O` as the molecule, how does the Potency [1] read?
**A.** 71 µM (active)

**Q.** What about the Potency [2] of the same molecule?
**A.** 63.3 µM (active)

**Q.** And the Potency [3]?
**A.** inactive

**Q.** What about the Potency [4] of the same molecule?
**A.** inactive

**Q.** What about the Potency [5] of the same molecule?
**A.** inactive

**Q.** For `C[C@@H](C1=C(CCN(C)C)Cc2ccccc21)c1ccccn1`, which Potency [1] is on record?
**A.** inactive

**Q.** And the Potency [2]?
**A.** inactive

**Q.** What about the Potency [3] of the same molecule?
**A.** inactive

**Q.** And the Potency [4]?
**A.** 19 µM (active)

**Q.** What about the Potency [5] of the same molecule?
**A.** inactive

**Q.** For `CCCCCCCC/C=C\CCCCCCCC(N)=O`, which Potency [1] is on record?
**A.** inactive

**Q.** And the Potency [2]?
**A.** inactive

**Q.** And the Potency [3]?
**A.** 35.6 µM (active)

**Q.** What about the Potency [4] of the same molecule?
**A.** inactive

**Q.** What about the Potency [5] of the same molecule?
**A.** inactive

**Q.** Which results are given for `SC1CCCC1`?
**A.** Potency [1]: inactive; Potency [2]: inactive; Potency [3]: inactive; Potency [4]: inactive; Potency [5]: inactive

**Q.** Which results are given for `CCCCCCc1ccc(N)cc1`?
**A.** Potency [1]: 3.56 µM (active); Potency [2]: 17.8 µM (active); Potency [3]: 28.3 µM (active); Potency [4]: inactive; Potency [5]: 35.6 µM (active)

**Q.** Which Potency [1] does the source give for `COC(=O)C(C)=O` here?
**A.** 71.3 µM (active)

**Q.** And the Potency [2]?
**A.** inactive

**Q.** What about the Potency [3] of the same molecule?
**A.** 31.9 µM (active)

**Q.** What about the Potency [4] of the same molecule?
**A.** inactive

**Q.** What about the Potency [5] of the same molecule?
**A.** inactive

**Q.** Which results are given for `S=C(S)NCCNC(=S)S`?
**A.** Potency [1]: 31.2 µM (active); Potency [2]: 35 µM (active); Potency [3]: inactive; Potency [4]: inactive; Potency [5]: inactive

**Q.** Which Potency [1] does the source give for `C=CC(=O)OCC(C)OCC(C)OCC(C)OC(=O)C=C` (stereo not given) here?
**A.** 3.56 µM (active)

**Q.** And the Potency [2]?
**A.** 35.6 µM (active)

**Q.** What about the Potency [3] of the same molecule?
**A.** 6.33 µM (active)

**Q.** And the Potency [4]?
**A.** inactive

**Q.** And the Potency [5]?
**A.** 5.03 µM (active)

**Q.** With `CC(C)(C)C1CCCCC1O` (stereo not given) as the molecule, how does the Potency [1] read?
**A.** inactive

**Q.** And the Potency [2]?
**A.** inactive

**Q.** What about the Potency [3] of the same molecule?
**A.** inactive

**Q.** What about the Potency [4] of the same molecule?
**A.** inactive

**Q.** And the Potency [5]?
**A.** inactive

**Q.** How did the Potency [1] turn out when `Cc1occc1S` was run?
**A.** 56.4 µM (active)

**Q.** And the Potency [2]?
**A.** 35.6 µM (active)

**Q.** And the Potency [3]?
**A.** inactive

**Q.** What about the Potency [4] of the same molecule?
**A.** inactive

**Q.** And the Potency [5]?
**A.** 28.3 µM (active)

From PubChem BioAssay (Tox21)
